# Experimental data published in PubChem BioAssay (EPA / NIEHS).
# The source made the active and inactive calls. Rule for the calls: active = hit-call score of the fitted dose curve at least 0.9, where 1 is the maximum; inactive = score below 0.9.
# Tests used:
# [1] = BSK_KF3CT_SRB: Viability Assessment in the BioMAP Diversity Plus: KF3CT Assay (AID 2283069); settings: primary human keratinocytes with fibroblasts;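 note: total protein by sulforhodamine B staining as a cytotoxicity measure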
# Method in brief: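 Keratinocytes co-cultured with foreskin fibroblasts (human primary); chemical added, 24 h; fix 10% TCA, stain 0.1% SRB, A560. Bidirectional fit vs DMSO.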
# [2] = read-out: Interleukin-1 alpha (IL1a), IL1A (gene 3552); test: BSK_KF3CT_IL1a: BioMAP Diversity Plus: KF3CT Assay for Interleukin-1 alpha (IL1a) Biomarker Activity (AID 2283070); settings: primary human keratinocytes with fibroblasts; actives raise or lower the signal
# Method in brief: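 Chemicals were dosed onto co-cultured human keratinocytes and foreskin fibroblasts, IL-1a was quantified by ELISA at 24 h, and activity was fitted in both directions relative to DMSO controls.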
# [3] = read-out: TIMP metallopeptidase inhibitor 2 (TIMP2), TIMP2 (gene 7077); test: BSK_KF3CT_TIMP2: BioMAP Diversity Plus: KF3CT Assay for TIMP metallopeptidase inhibitor 2 (TIMP2) Biomarker Activity (AID 2283071); settings: primary human keratinocytes with fibroblasts; actives raise or lower the signal
# Method in brief: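 Human primary keratinocyte/foreskin fibroblast co-culture dosed with chemical and sampled at 24 h. TIMP-2 levels quantified by ELISA; bidirectional fitting against DMSO negative control as baseline.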
# [4] = read-out: C-C motif chemokine 2 (Homo sapiens) (UniProt P13500); test: BSK_KF3CT_MCP1: BioMAP Diversity Plus: KF3CT Assay for Monocyte Chemoattractant Protein 1 (MCP1/CCL2) Biomarker Activity (AID 2283073); settings: primary human keratinocytes with fibroblasts; actives raise or lower the signal
# Method in brief: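 Human keratinocyte–foreskin fibroblast co-culture; MCP-1 measured by ELISA 24 h after dosing. Bidirectional fit vs DMSO; cytotoxicity tracked by SRB total protein in parallel cultures.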
# [5] = read-out: urokinase plasminogen activator (uPA), PLAU (gene 5328); test: BSK_KF3CT_uPA: BioMAP Diversity Plus: KF3CT Assay for urokinase plasminogen activator (uPA) Biomarker Activity (AID 2283075); settings: primary human keratinocytes with fibroblasts; actives raise or lower the signal
# Method in brief: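 ELISA readout of uPA, analyzed for signal gain or loss relative to DMSO, from a human primary keratinocyte–foreskin fibroblast co-culture measured 24 h after chemical treatment.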
# [6] = read-out: E-selectin (Homo sapiens) (UniProt P16581); test: BSK_LPS_Eselectin: BioMAP Diversity Plus: LPS Assay for Eselectin Biomarker Activity (AID 2283077); settings: primary human HUVEC with PBMC; actives raise or lower the signal
# Method in brief: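 Human umbilical vein endothelial cells co-cultured with PBMC under LPS stimulation; cell-surface E-selectin measured by ELISA 24 h after dosing. Change in either direction versus DMSO, with SRB total-protein staining in parallel cultures for cytotoxicity.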
# [7] = read-out: Interleukin-8 (IL8), CXCL8 (gene 3576); test: BSK_LPS_IL8: BioMAP Diversity Plus: LPS Assay for Interleukin-8 (IL8) Biomarker Activity (AID 2283078); settings: primary human HUVEC with PBMC; actives raise or lower the signal
# Method in brief: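 Human umbilical vein endothelial cells co-cultured with PBMC, LPS-stimulated, exposed to compound for 24 h. IL-8 quantified by ELISA; fitted in both directions against DMSO, with SRB total-protein staining of parallel cultures for cytotoxicity.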
# [8] = BSK_LPS_SRB: Viability Assessment in the BioMAP Diversity Plus: LPS Assay (AID 2283079); settings: primary human HUVEC with PBMC;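 note: total protein by sulforhodamine B absorbance as a cytotoxicity measure; measured one day after compound addition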
# Method in brief: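 Co-culture of human umbilical vein endothelial cells and PBMC, read 24 h after dosing. Total protein by 0.1% SRB staining after 10% TCA fixation, absorbance at 560 nm; bidirectional fit against DMSO.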
# [9] = read-out: Monocyte Chemoattractant Protein-1 (MCP1), CCL2 (gene 6347); test: BSK_LPS_MCP1: BioMAP Diversity Plus: LPS Assay for Monocyte Chemoattractant Protein-1 (MCP1) Biomarker Activity (AID 2283081); settings: primary human HUVEC with PBMC; actives raise or lower the signal;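 for AC50: secreted MCP-1 protein quantified by ELISA in culture supernatant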
# Method in brief: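 Human umbilical vein endothelial cells co-cultured with PBMC, LPS-stimulated; secreted MCP-1 measured by ELISA 24 h after compound addition. Bidirectional curve fitting against DMSO baseline; SRB total-protein staining in parallel cultures for cytotoxicity.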
# [10] = BSK_LPS_PGE2: BioMAP Diversity Plus: LPS Assay for Prostaglandin E2 (PGE2) Biomarker Activity (AID 2283082); settings: primary human HUVEC with PBMC; actives raise or lower the signal
# Method in brief: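 HUVEC plus PBMC co-culture stimulated with LPS; secreted PGE2 quantified by ELISA 24 h after chemical dosing. Activity fitted bidirectionally against DMSO as negative control and baseline; parallel SRB total-protein staining served as cytotoxicity check.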
# [11] = read-out: Tissue Factor, F3 (gene 2152); test: BSK_LPS_TissueFactor: BioMAP Diversity Plus: LPS Assay for Tissue Factor Biomarker Activity (AID 2283084); settings: primary human HUVEC with PBMC; actives raise or lower the signal
# Method in brief: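 Human umbilical vein endothelial cells co-cultured with PBMC were dosed with compound. Cell-surface CD142 was measured by ELISA 24 h later. Activity was fitted bidirectionally against DMSO, with SRB total-protein staining in parallel cultures for cytotoxicity.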
# [12] = read-out: Tumor necrosis factor (Homo sapiens) (UniProt P01375); test: BSK_LPS_TNFa: BioMAP Diversity Plus: LPS Assay for Tumour Necrosis Factor alpha (TNFa) Biomarker Activity (AID 2283085); settings: primary human HUVEC with PBMC; actives raise or lower the signal
# Method in brief: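 Human umbilical vein endothelial cells co-cultured with PBMC were exposed to test chemical and TNFa measured by ELISA 24 h after dosing. Bidirectional curve fitting was done relative to DMSO as negative control and baseline.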
# [13] = read-out: Vascular cell adhesion molecule 1 (VCAM1), VCAM1 (gene 7412); test: BSK_LPS_VCAM1: BioMAP Diversity Plus: LPS Assay for Vascular cell adhesion molecule 1 (VCAM1) Biomarker Activity (AID 2283086); settings: primary human HUVEC with PBMC; actives raise or lower the signal
# Method in brief: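 Human umbilical vein endothelial cells co-cultured with peripheral blood mononuclear cells under LPS stimulation were exposed to test chemical for 24 h. VCAM-1 levels were then measured by ELISA, with bidirectional curve fitting relative to DMSO as negative control and baseline.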
# [14] = read-out: CD38, CD38 (gene 952); test: BSK_SAg_CD38: BioMAP Diversity Plus: SAg Assay for CD38 Biomarker Activity (AID 2283087); settings: primary human HUVEC with PBMC; actives raise or lower the signal
# Method in brief: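 Fluorescence ELISA of cell-surface CD38 served as the read-out, with either increase or decrease fitted against DMSO controls. Cells were a human umbilical vein endothelium plus PBMC co-culture under SEB/TSST-1 stimulation, measured 24 h after dosing.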
# [15] = read-out: CD40, CD40 (gene 958); test: BSK_SAg_CD40: BioMAP Diversity Plus: SAg Assay for CD40 Biomarker Activity (AID 2283088); settings: primary human HUVEC with PBMC; actives raise or lower the signal
# Method in brief: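 HUVEC plus PBMC co-culture, superantigen-activated, with CD40 read by ELISA 24 h after dosing. Curves fitted in both directions against DMSO. Overt cytotoxicity checked by parallel SRB total-protein staining.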
# [16] = read-out: CD69, CD69 (gene 969); test: BSK_SAg_CD69: BioMAP Diversity Plus: SAg Assay for CD69 Biomarker Activity (AID 2283089); settings: primary human HUVEC with PBMC; actives raise or lower the signal;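 for AC50: cell surface CD69 protein quantified by ELISA with fluorescence detection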
# Method in brief: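 HUVEC co-cultured with PBMC were dosed with chemical, and CD69 was measured by ELISA with fluorescence read-out 24 h later. Bidirectional curve fitting used DMSO as negative control and activity baseline.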
# [17] = read-out: Monocyte Chemoattractant Protein-1 (MCP1), CCL2 (gene 6347); test: BSK_SAg_MCP1: BioMAP Diversity Plus: SAg Assay for Monocyte Chemoattractant Protein-1 (MCP1) Biomarker Activity (AID 2283090); settings: primary human HUVEC with PBMC; actives raise or lower the signal
# Method in brief: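 MCP-1 levels in the endothelial–PBMC SAg co-culture were quantified by ELISA at 24 h post-dosing; both increases and decreases versus DMSO scored. Cytotoxicity monitored by SRB total protein in parallel cultures.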
# [18] = read-out: Monokine induced gamma interferon (MIG), CXCL9 (gene 4283); test: BSK_SAg_MIG: BioMAP Diversity Plus: SAg Assay for Monokine induced gamma interferon (MIG) Biomarker Activity (AID 2283092); settings: primary human HUVEC with PBMC; actives raise or lower the signal
# Method in brief: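 HUVEC plus human PBMC co-culture, chemicals dosed and MIG (CXCL9) quantified by ELISA at 24 h. Bidirectional curve fitting against DMSO as negative control and baseline, so both gain and loss of signal count as activity.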
# [19] = BSK_SAg_Proliferation: Cell Proliferation Assessment in the BioMAP Diversity Plus: SAg Assay (AID 2283095); settings: primary human HUVEC with PBMC;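 note: relative cell number as total protein by SRB absorbance in sub-confluent culture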
# Method in brief: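 Human umbilical vein endothelial cells co-cultured with peripheral blood mononuclear cells; total protein measured by sulforhodamine B staining (0.1% SRB after 10% TCA fixation), absorbance at 560 nm, at 96 h. Bidirectional fit against DMSO baseline.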
# [20] = BSK_SAg_SRB: Viability Assessment in the BioMAP Diversity Plus: SAg Assay (AID 2283096); settings: primary human HUVEC with PBMC;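 note: cells read one day after compound addition; hits may be either gain or loss of signal compared with DMSO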
# Method in brief: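 Total protein by sulforhodamine B staining, 24 h after dosing, in HUVEC–PBMC co-culture; DMSO-referenced bidirectional fitting.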
# Sequence of E-selectin (Homo sapiens) (P16581 whole entry, looked up): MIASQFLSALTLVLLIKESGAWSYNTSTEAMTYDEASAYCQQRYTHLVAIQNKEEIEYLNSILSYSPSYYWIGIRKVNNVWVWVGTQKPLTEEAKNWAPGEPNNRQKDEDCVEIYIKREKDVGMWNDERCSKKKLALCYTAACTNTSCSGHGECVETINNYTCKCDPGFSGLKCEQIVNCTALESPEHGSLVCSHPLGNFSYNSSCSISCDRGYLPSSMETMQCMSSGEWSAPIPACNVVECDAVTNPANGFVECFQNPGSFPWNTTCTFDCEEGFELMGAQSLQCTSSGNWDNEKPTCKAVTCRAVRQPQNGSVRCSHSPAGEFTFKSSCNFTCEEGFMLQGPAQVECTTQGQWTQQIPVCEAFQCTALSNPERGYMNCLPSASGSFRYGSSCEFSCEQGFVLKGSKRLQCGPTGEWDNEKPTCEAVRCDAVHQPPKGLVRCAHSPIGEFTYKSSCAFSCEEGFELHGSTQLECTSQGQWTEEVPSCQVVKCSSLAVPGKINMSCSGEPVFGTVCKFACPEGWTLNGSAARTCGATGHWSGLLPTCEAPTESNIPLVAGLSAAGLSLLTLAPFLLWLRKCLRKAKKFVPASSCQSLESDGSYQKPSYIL
# Sequence of Tumor necrosis factor (Homo sapiens) (P01375 whole entry, looked up): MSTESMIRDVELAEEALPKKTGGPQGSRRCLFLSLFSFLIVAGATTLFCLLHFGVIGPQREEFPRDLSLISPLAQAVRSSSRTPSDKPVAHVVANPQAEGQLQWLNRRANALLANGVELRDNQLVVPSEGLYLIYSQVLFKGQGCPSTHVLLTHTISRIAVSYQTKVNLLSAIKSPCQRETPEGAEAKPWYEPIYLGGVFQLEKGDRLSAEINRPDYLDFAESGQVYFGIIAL
structure (smiles),measurement,setting,value
CCCCCCCCCC/C=C/C1CC(=O)OC1=O (stereo not given),outcome,[1],inactive
same,outcome,[2],inactive
same,outcome,[3],inactive
same,outcome,[4],inactive
same,outcome,[5],inactive
same,outcome,[6],inactive
same,outcome,[7],inactive
same,outcome,[8],inactive
same,outcome,[9],inactive
same,outcome,[10],inactive
same,outcome,[11],inactive
same,outcome,[12],inactive
same,outcome,[13],inactive
same,outcome,[14],inactive
same,outcome,[15],inactive
same,outcome,[16],inactive
same,outcome,[17],inactive
same,outcome,[18],inactive
same,outcome,[19],inactive
same,outcome,[20],inactive
Oc1cccc2ccccc12,outcome,[1],inactive
same,outcome,[2],inactive
same,outcome,[3],inactive
same,outcome,[4],inactive
same,outcome,[5],inactive
same,outcome,[6],inactive
same,outcome,[7],inactive
same,outcome,[8],inactive
same,outcome,[9],inactive
same,outcome,[10],inactive
same,AC50,[11],6.27 µM (active)
same,outcome,[12],inactive
same,outcome,[13],inactive
same,outcome,[14],inactive
same,outcome,[15],inactive
same,outcome,[16],inactive
same,outcome,[17],inactive
same,outcome,[18],inactive
same,AC50,[19],3.97 µM (active)
same,outcome,[20],inactive
CC(C)CC(=O)CC(C)CC(C)C (stereo not given),AC50,[1],36.7 µM (active)
same,AC50,[2],35 µM (active)
same,AC50,[3],32.2 µM (active)
same,AC50,[4],37.1 µM (active)
same,AC50,[5],30.4 µM (active)
same,AC50,[6],29.6 µM (active)
same,outcome,[7],inactive
same,AC50,[8],31.7 µM (active)
same,outcome,[9],inactive
same,outcome,[10],inactive
same,outcome,[11],inactive
same,outcome,[12],inactive
same,outcome,[13],inactive
same,outcome,[14],inactive
same,outcome,[15],inactive
same,outcome,[16],inactive
same,outcome,[17],inactive
same,outcome,[18],inactive
same,outcome,[19],inactive
same,outcome,[20],inactive
CCCCCCCCCCCCCCCCCC[N+](C)(C)C,AC50,[1],2.49 µM (active)
same,AC50,[2],6.81 µM (active)
same,AC50,[3],1.2 µM (active)
same,AC50,[4],3.36 µM (active)
same,AC50,[5],3.33 µM (active)
same,AC50,[6],8.27 µM (active)
same,AC50,[7],7.3 µM (active)
same,AC50,[8],2.72 µM (active)
same,AC50,[9],3.66 µM (active)
same,outcome,[10],inactive
same,AC50,[11],8.03 µM (active)
same,outcome,[12],inactive
same,AC50,[13],7.96 µM (active)
same,AC50,[14],5 µM (active)
same,AC50,[15],5 µM (active)
same,AC50,[16],7.15 µM (active)
same,AC50,[17],6.02 µM (active)
same,AC50,[18],8.07 µM (active)
same,AC50,[19],0.995 µM (active)
same,AC50,[20],3.82 µM (active)
